Source: PubChem BioAssay (National Center for Advancing Translational Sciences (NCATS))
Rows were chosen to be rich in hits. Some 10% of all compounds tested hit in one or more screens of this group.
RORg inh: ROR gamma (mouse) transcription inhibition; Drosophila S2 Gal4-RORgamma UAS-luciferase reporter, 20 h; Potency, µM (titrated, usually from 53.6 µM), for inactives: at the highest dose activity change, negative = inhibition, usual class: inhibitors; actives 5.4% (n = 310,000); note: % is set by controls: 0 for no effect and ±100 for the full control effect; nearly all actives have a fitted effect of over 60% in size
Target sequence (P51450 whole entry, looked up, the tested form may be a part): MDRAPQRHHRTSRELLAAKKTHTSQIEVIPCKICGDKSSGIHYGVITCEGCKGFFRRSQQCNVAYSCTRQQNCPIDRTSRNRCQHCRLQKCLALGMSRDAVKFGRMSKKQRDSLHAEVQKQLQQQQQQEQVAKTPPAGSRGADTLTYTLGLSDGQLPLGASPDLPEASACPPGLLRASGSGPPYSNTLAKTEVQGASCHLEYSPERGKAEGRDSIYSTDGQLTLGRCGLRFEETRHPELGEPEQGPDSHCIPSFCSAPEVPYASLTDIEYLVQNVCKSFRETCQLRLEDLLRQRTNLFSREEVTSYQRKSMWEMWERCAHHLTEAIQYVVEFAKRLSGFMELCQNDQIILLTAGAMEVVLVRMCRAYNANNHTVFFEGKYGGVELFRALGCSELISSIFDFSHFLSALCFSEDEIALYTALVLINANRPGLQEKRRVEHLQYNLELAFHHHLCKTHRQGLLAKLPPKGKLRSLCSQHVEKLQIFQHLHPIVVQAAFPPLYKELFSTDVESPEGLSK
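Luminescence from a UAS-regulated Photinus luciferase reporter in stably transfected Drosophila Schneider cells is measured; decreased signal marks ROR gamma inhibition. Fusion expression is induced by 700 uM copper sulfate for 20 hr.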
MCF10A rereplic: DNA re-replication induction in MCF 10a cells. Potency, µM (doses to about 46.1 µM), without a hit: at the highest dose activity, positive = re-replication, hits mostly activators. MCF 10A DNA re-replication, Hoechst nuclear intensity, 48 h. actives 2.9% (n = 350,000); note: % of control where 0% means no effect; nearly all actives have a fitted effect of over 50% in size
SW480 rereplic: DNA re-replication induction in SW480 cells | SW480 DNA re-replication, Hoechst DNA content imaging, 48 h | Potency, µM (doses to about 46.1 µM), inactives show at the highest dose re-replication activation, most hits filed as activators | actives 1.8% (n = 340,000) | AID 624297; note: % of control where 0% means no effect; nearly all actives have a fitted effect of over 55% in size
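Treated cells incubate 48 hr (37 C, 5% CO2), are stained 40 min with Hoechst, and nuclear fluorescence is enumerated; a rise in nuclei with high DNA signal marks re-replication.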
ELG1 DNA repair: blocks ELG1-dependent DNA repair in HEK293T cells | AID 504467 | actives 2.3% (n = 330,000) | HEK293T ELG1-luciferase reporter, luminescence, 16 h; DNA damage induced by 5-fluorouridine | Potency, µM (titrated, usually from 46.1 µM), inactives show at the highest dose activity change, negative = inhibition, actives largely listed as inhibitors; note: % is set by controls: 0 for no effect and ±100 for the full control effect; nearly all actives have a fitted effect of over 55% in size
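Quantitative HTS, concentration-response format. 2,000 cells/well co-treated with 5-fluorouridine and compound, 16 hr in 5% CO2 at 37 °C; ONE-Glo luminescence read after 30 min.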
Gal4-VP16 FLuc: inhibits Gal4-VP16 luciferase reporter, ROR gamma counter-screen. Drosophila S2 Gal4-VP16 UAS-luciferase, luminescence, 20 h. Potency, µM (top dose mostly 53.6 µM), without a hit: top-dose activity, negative = inhibition, hits mostly inhibitors. actives 3.5% (n = 310,000);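 note: Gal4-VP16 expression switched on by copper sulfate through the metallothionein promoter; % is set by controls: 0 for no effect and ±100 for the full control effect; nearly all actives have a fitted effect of over 50% in size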
An asterisk follows results filed as active; ? = inconclusive; . = no result given; [ ] = another dose, or the depositor's remark. Calls come from the whole dose curve; as a rule, active = well fitted curve in the direction sought with a large enough effect; inconclusive = small, poorly fitted or top-dose-only effect, or another doubt; inactive = no such curve, though single readings can be large; an effect the other way counts as inactive or inconclusive. Potency is the fitted concentration of half-maximal effect.

SMILES	RORg inh	MCF10A rereplic	SW480 rereplic	ELG1 DNA repair	Gal4-VP16 FLuc
NC(=O)C1CCN(c2ncnc3c2c(-c2ccccc2)cn3-c2ccccc2)CC1	4%	27%	-1%	16µM*	17%
Clc1ccc2nc(-c3ccccc3)cn2c1	11µM*	7%	-3%	?	?
COc1ccc(C)cc1NC(=O)c1ccccc1NS(=O)(=O)c1ccc(Cl)s1	-82%	21µM*	-20%	?	?
CC(C)NC(=O)c1cc(-c2cccs2)nc2ccccc12	10%	-1%	-36%	-22%	-13%
Cc1cccc(N2CCN(C(=O)C3CCN(c4ncnc5c4nc4n5CCCCC4)CC3)CC2)c1C	?	?	-2%	?	8.9µM*
CCCOc1cccc(C(=O)NC(=S)Nc2cccc(C(F)(F)F)c2)c1	10µM*	1%	?	0%	?
CC(C)(C)C(=O)N1CCN(c2ccc(NC(=O)c3ccc([N+](=O)[O-])o3)cc2)CC1	?	1.8µM*	1.8µM*	?	14µM*
Cc1c(C(=O)N2CCN(C(=O)c3ccccc3)CC2)oc2ccc(F)cc12	.	34%	-20%	18µM*	.
COc1ccc(-n2c(=S)[nH]c3cc(C(=O)N4CCN(c5ccccc5)CC4)ccc3c2=O)c(OC)c1	?	4%	-1%	-27%	13µM*
CCc1ccc(OCC(=O)O/N=C(\N)c2ccccn2)cc1	-1%	0%	-2%	?	-3%
O=C1/C(=C/c2ccc(N3CCOCC3)o2)SC(=Nc2ccccc2)N1CCc1c[nH]c2ccccc12	3.2µM*	?	?	?	5µM*
C=CCN(CC(O)c1cccc([N+](=O)[O-])c1)C(C)CCc1ccccc1 (centres undefined)	4%	10%	2%	0%	-6%
Cc1ccc(-n2ncc3c(SCC(=O)NNC(=O)c4ccco4)ncnc32)cc1	-23%	22%	0%	20%	30%
CCc1nnc(NC(=O)CN2CCN(c3nc(-c4ccccc4)cs3)CC2)s1	11µM*	?	?	?	?
C/C(=N\NC(N)=S)c1ccc(-n2ccnc2)cc1	?	1%	1%	?	-9%
O=C(Cc1ccc(F)cc1)N1CCN(c2ccc([N+](=O)[O-])cc2)CC1	?	2%	2%	-16%	6%
CC1=Nc2ccc(C)cc2/C1=C/c1c(N)n2nc(CC(=O)N3CCOCC3)sc2nc1=O	-5%	-10%	1%	3%	-6%
Cc1ccc(C(=O)CCNc2ccccc2)o1	-35%	7.1µM*	?	.	20%
CC1=NN(C(=O)c2cccc(Cn3nc(C)c([N+](=O)[O-])c3C)c2)C(O)(C(F)(F)F)C1 (centres undefined)	3.2µM*	5.8µM*	?	-1%	7.1µM*
CCOC(=O)c1sc2nc3c(SCCC#N)cc(C(=O)c4cc(F)ccc4O)cn3c(=O)c2c1C	-14%	18%	19%	-16%	4%
FC(F)(F)c1cc(-c2ccccc2)nc(NC2CCCC2)n1	26%	7.3µM*	12%	2%	-1%
Cc1ccc(NC(=O)COC(=O)Cn2ccc(C(F)(F)F)n2)cc1Cl	.	-6%	-15%	6%	.
COc1ccccc1OCC(=O)/C=C1/N(C)c2ccccc2C1(C)C	-37%	17%	-2%	?	?
NC1=NCC2c3ccccc3Cc3ccccc3N12 (centres undefined)	4%	-4%	2%	.	2%
O=C(COC(=O)/C=C/c1cc(Br)ccc1F)NC1CC1	.	-1%	-1%	-11%	.
SMILES	RORg inh	MCF10A rereplic	SW480 rereplic	ELG1 DNA repair	Gal4-VP16 FLuc
O=C(c1ccc2nc(-c3ccco3)c(-c3ccco3)nc2c1)N1CCN(c2ncccn2)CC1	15%	13µM*	9%	?	2%
COc1ccccc1N1CCN(C(=O)c2oc3c(c2C)C(=O)CC(C)(C)C3)CC1	5%	-4%	-6%	21µM*	9%
Cc1nnc(SCC(=O)Nc2cccc(S(N)(=O)=O)c2)n1-c1ccccc1	-14%	3%	0%	9%	-9%
CSc1ccccc1NC(=O)COC(=O)c1c[nH]c(=O)[nH]c1=O	6%	5%	-1%	12%	-2%
CC1(C)CC2(CC(c3ccccc3)Oc3cc(O)ccc32)NC(=O)N1 (centres undefined)	-1%	.	.	-14%	-10%
Cn1ncc2c(Nc3ccc4ccccc4c3)ncnc21	33%	?	16µM*	?	18%
OC(CCN1CCC2CCC(C2)C1)c1ccc(Br)cc1 (centres undefined)	.	17%	15µM*	.	.
CN(C)CCCN(C(=O)c1ccc(S(=O)(=O)N2CCc3ccccc3C2)cc1)c1nc2c(F)cccc2s1	4.5µM*	0%	-5%	-4%	-24%
O=C1C=C(NCc2ccc3c(c2)OCO3)CC(c2ccccc2)C1 (centres undefined)	17%	?	?	-19%	-7%
CCN(CC)CCn1c(=S)[nH]c2ccc(Br)cc2c1=O	11µM*	-1%	-28%	-1%	13µM*
COc1c(Cl)cc(Cl)cc1C(=O)Nc1ccc(CN2CCCCC2)cc1	24%	12µM*	-1%	13%	8%[10 µM]
COc1ccc(CN2CCNC(=O)C2CC(=O)NCCc2nc(C)c(C)s2)c(OC)c1 (centres undefined)	15%	-1%	-14%	-1%	-8%
O=c1[nH]c2ccc(NCc3ccccc3OCc3ccc(Cl)cc3)cc2[nH]1	?	7%	?	8.2µM*	?
Cc1cccc2sc(NC(=O)CSc3nnnn3C)nc12	-1%	18%	0%	9%	-3%
CC(NC(=O)COC(=O)c1cc(Cl)ccc1O)C1CC2CCC1C2 (centres undefined)	.	-3%	-10%	1%	.
CSc1ccc2c(c1)N(CC[C@H]1CCCCN1C)c1ccccc1S2	9%[16.9 µM]	.	.	.	-11%[17 µM]
Cc1c(C(=O)Nc2ccccc2C(=O)N2CCOCC2)cccc1[N+](=O)[O-]	24%	-3%	?	9%	-9%
O=C(/C=C/c1ccccc1)OCC(=O)N1CCCC1	.	-4%	-11%	?	.
CN(C)CCCn1c(N)c(S(=O)(=O)c2ccccc2)c2nc3ccccc3nc21	9%	23µM*	?	8%	-2%
Cc1nc(Nc2ccccc2)sc1C	3.5µM*	3%	?	2%	13µM*
Cc1cc(C)c2nc(Nc3nc(-c4ccccc4)cc(=O)[nH]3)nc(C)c2c1	0.63µM*	?	5%	?	2.2µM*
C[C@H](CO)N1C[C@H](C)[C@@H](CN(C)S(C)(=O)=O)Oc2c(NC(=O)Nc3ccc4c(c3)OCO4)cccc2C1=O	.	2%	-1%	20%	.
NC(=S)NNC(=O)c1cccc(Br)c1	6.3µM*	.	.	13%	-28%
O=C(N/N=C\c1ccc(O)c([N+](=O)[O-])c1)C1COc2ccccc2O1 (centres undefined)	26%	?	2%	-9%	5%
